Experimental findings from PubChem BioAssay (Tox21) are described below.

Where “and” joins values, the source holds several entries; their conditions need not be identical. Equal entries are not always repeated. Inconclusive results are not listed. A structure can be active in one record and inactive in another. Calls of active or inactive are those of the source. Unless noted, calls come from the whole dose curve; as a rule, active = well fitted curve in the direction sought with a large enough effect in the repeat runs; inconclusive = weak or mixed curves; inactive = no such curve, though single readings can be large; an effect the other way counts as inactive or inconclusive.

A short description of experiment [1]: A CellTox Green Cytotoxicity Assay to monitor cytotoxicity in HEK293 cells - 32 hour (AID 1224881). Note: nearly all actives have a fitted effect of over 40% in size. Note: potency is the fitted concentration of half-maximal effect. A digest of the protocol:
(§1)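 Read-out: fluorescence of a cell-impermeant cyanine dye staining DNA of dead cells, proportional to cytotoxicity. HEK293, 600 cells/well with reagent, compound (23 nL DMSO) added after 5 h; reads at 0, 8, 16, 24, 32, 40 h.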

Experiment [2] is described as follows: A CellTox Green Cytotoxicity Assay to monitor cytotoxicity in HepG2 cells - 0 hour (AID 1224882). Note: nearly all actives have a fitted effect of over 35% in size. A digest of the protocol:
(§2)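 HepG2, 600 cells/well premixed w/ CellTox Green; 5 h settle, 37 C/5% CO2; pintool cpd add (DMSO); 37 C, 40 h; fluorescence read at 0, 8, 16, 24, 32, 40 h.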

The nature of experiment [3]: A CellTox Green Cytotoxicity Assay to monitor cytotoxicity in HepG2 cells - 32 hour (AID 1224883). Note: nearly all actives have a fitted effect of over 50% in size. Note: potency is the fitted concentration of half-maximal effect. A digest of the protocol:
as §2

Experiment [4] in a line: A CellTox Green Cytotoxicity Assay to monitor cytotoxicity in HEK293 cells - 8 hour (AID 1224884). Note: nearly all actives have a fitted effect of over 35% in size. A digest of the protocol:
as §1

A short description of experiment [5]: qHTS RealTime-Glo MT Cell Viability Assay in HepG2 cells - 16 hour (AID 1224885). Note: nearly all actives have a fitted effect of over 50% in size. Note: potency is the fitted concentration of half-maximal effect. The essentials:
(§3)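 Viability was tracked continuously by NanoLuc luminescence from prosubstrate reduced by living HepG2 cells, at successive time points over 40 h of compound exposure. Cells with reagent were preincubated 5 h at 37 °C before compound addition.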
Background: In qHTS, concentration-response curves come from the screen itself.

Experiment [6] in a line: qHTS RealTime-Glo MT Cell Viability Assay in HEK293 cells - 24 hour (AID 1224886). Note: nearly all actives have a fitted effect of over 50% in size. Note: potency is the fitted concentration of half-maximal effect. A digest of the protocol:
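Viability tracked continuously by luminescence as live cells reduce a prosubstrate for NanoLuc; HEK293 cells preincubated 5 h, compound-treated at 37 C, and read at 0, 8, 16, 24, 32 and 40 h.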

A short description of experiment [7]: qHTS RealTime-Glo MT Cell Viability Assay in HEK293 cells - 8 hour (AID 1224887). Note: nearly all actives have a fitted effect of over 50% in size. Note: potency is the fitted concentration of half-maximal effect. The essentials: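 Luminescence readout at each listed time point; HEK293, 600 cells/well, RealTime-Glo MT reagent added with cells; compounds pinned (23 nL in DMSO) after 5 h at 37 C; continuous culture at 37 C.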
A short description of experiment [8]: A CellTox Green Cytotoxicity Assay to monitor cytotoxicity in HEK293 cells - 16 hour (AID 1224888). Note: nearly all actives have a fitted effect of over 35% in size. The essentials: as §1
A short description of experiment [9]: qHTS RealTime-Glo MT Cell Viability Assay in HepG2 cells - 0 hour (AID 1224889). Note: nearly all actives have a fitted effect of over 50% in size. The essentials:
as §3

Experiment [10] in a line: A CellTox Green Cytotoxicity Assay to monitor cytotoxicity in HepG2 cells - 8 hour (AID 1224890). Note: nearly all actives have a fitted effect of over 45% in size. Note: potency is the fitted concentration of half-maximal effect. The essentials:
as §2

A short description of experiment [11]: qHTS assay to identify small molecule antagonists of the estrogen receptor alpha (ER-alpha) signaling pathway using the BG1 cell line in the presence of 0.1 nM 17-beta-estradiol - cell viability counter screen (AID 1259241). Note: nearly all actives have a fitted effect of over 40% in size. A digest of the protocol: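 VM7Luc4E2 cells (endogenous full-length ER-alpha, 4xERE-luciferase), cultured 5 days in charcoal-stripped serum, exposed to compounds with 0.1 nM 17beta-estradiol (final) for 22 hr at 37C. Viability read in same wells as live-cell protease fluorescence after 30 min.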

In experiment [12] the target is Estrogen receptor (Homo sapiens) (UniProt P03372). Put plainly: qHTS assay to identify small molecule antagonists of the estrogen receptor alpha (ER-alpha) signaling pathway using the BG1 cell line in the presence of 0.1 nM 17-beta-estradiol (AID 1259244). Note: nearly all actives have a fitted effect of over 50% in size. The essentials:
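Luminescence after ONE-Glo (30 min, room temperature) measured ERE-luciferase activity in VM7Luc4E2 cells treated 22 h with compound and 0.1 nM final 17beta-estradiol as stimulator.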

Experiment [13] in a line: qHTS assay to identify small molecule phospholipidosis (PLD) inducers (AID 1259344; active = well fitted curve in the direction sought with a large enough effect; an effect the other way counts as inactive or inconclusive). The essentials:
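After 4 h attachment on collagen I, HepG2 cells were dosed with compound alongside LipidTOX Red, kept 24 h at 37 C, fixed, and imaged for lamellar phospholipid pits.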

A short description of experiment [14]: qHTS assay to identify small molecule HDAC inhibitors (AID 1259364).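 Note: wild-type HCT-116 cells with endogenous class I/II HDAC activity; top concentration of the series differs between compounds; nearly all actives have a fitted effect of over 45% in size.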 A digest of the protocol:
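HCT-116 (wild type), 1,500 cells/well, overnight; compound 2 hr 37C 5% CO2; HDAC-Glo I/II reagent 30 min RT; luminescence readout.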

Experiment [15] in a line: qHTS assay to identify small molecule HDAC inhibitors - cell viability counter screen (AID 1259365). A digest of the protocol: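 Wild-type HCT-116 cells, 1,500/well, cultured overnight, then compound-treated 2 h at 37 C. Viability measured as ATP luminescence with CellTiter-Glo after 30 min at room temperature.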
The nature of experiment [16]: qHTS assay to identify small molecule agonists of the sonic hedgehog signaling (Shh) pathway - cell viability counter screen (AID 1259366). Note: nearly all actives have a fitted effect of over 50% in size. Note: potency is the fitted concentration of half-maximal effect. A digest of the protocol: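 NIH/3T3-derived Gli1-Luc reporter cells, 2,000 per well, received compound after 4 h and were treated about 23 h at 37C. Viability measured in the same wells by CellTiter-Fluor fluorescence after 1 h.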

The nature of experiment [17]: qHTS assay to identify small molecule antagonists of the sonic hedgehog signaling (Shh) pathway - cell viability counter screen (AID 1259367). Note: nearly all actives have a fitted effect of over 55% in size. Note: potency is the fitted concentration of half-maximal effect. A digest of the protocol: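 Conditioned medium drove Shh signaling in 3T3 Gli1-Luc cells exposed to compounds at 37C and 5% CO2. Viability was determined from CellTiter-Fluor fluorescence, with reagent incubated 1 hr after 23 hr of treatment.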

Experiment [18] is described as follows: qHTS assay to identify small molecule agonists of the sonic hedgehog signaling (Shh) pathway (AID 1259368; calls by dose curve;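 note: NIH/3T3-derived 3T3Gli1-Luc cells carrying a stable Gli1-driven firefly luciferase reporter; series mostly up to about 92 µM; nearly all actives have a fitted effect of over 15% in size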). A digest of the protocol:
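Read-out: firefly luciferase luminescence from a Gli1 response element reporter stably integrated in NIH/3T3-derived 3T3Gli1-Luc cells, measured 30 min at room temperature after reagent addition. Compound exposure lasted 24 hr at 37 C, 5% CO2.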

Experiment [19] is described as follows: qHTS assay to identify small molecule antagonists of the androgen receptor (AR) signaling pathway using the MDA cell line in the presence of 0.5 nM R1881 - cell viability counter screen (AID 1259242). Note: nearly all actives have a fitted effect of over 45% in size. Note: potency is the fitted concentration of half-maximal effect. The essentials:
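Live-cell protease fluorescence, CellTiter-Fluor, 30 min at 37C. Cells: MDA-kb2, 3,000/well, preincubated 5 hr. Compounds plus 0.5 nM R1881 final, 16 hr, 37C, 0% CO2.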

The target in experiment [20] is Androgen receptor (Homo sapiens) (UniProt P10275). Nature of the experiment: qHTS assay to identify small molecule antagonists of the androgen receptor (AR) signaling pathway using the MDA cell line in the presence of 0.5 nM R1881 (AID 1259243). Note: nearly all actives have a fitted effect of over 50% in size. A digest of the protocol: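 MDA-kb2, MMTV-luc (AR/GR elements); 3,000 cells/well; cpd + 0.5 nM R1881 final; 16 hr 37C, 0% CO2; ONE-Glo 30 min RT; luminescence.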
Androgen receptor (Homo sapiens), sequence (P10275 whole entry, looked up): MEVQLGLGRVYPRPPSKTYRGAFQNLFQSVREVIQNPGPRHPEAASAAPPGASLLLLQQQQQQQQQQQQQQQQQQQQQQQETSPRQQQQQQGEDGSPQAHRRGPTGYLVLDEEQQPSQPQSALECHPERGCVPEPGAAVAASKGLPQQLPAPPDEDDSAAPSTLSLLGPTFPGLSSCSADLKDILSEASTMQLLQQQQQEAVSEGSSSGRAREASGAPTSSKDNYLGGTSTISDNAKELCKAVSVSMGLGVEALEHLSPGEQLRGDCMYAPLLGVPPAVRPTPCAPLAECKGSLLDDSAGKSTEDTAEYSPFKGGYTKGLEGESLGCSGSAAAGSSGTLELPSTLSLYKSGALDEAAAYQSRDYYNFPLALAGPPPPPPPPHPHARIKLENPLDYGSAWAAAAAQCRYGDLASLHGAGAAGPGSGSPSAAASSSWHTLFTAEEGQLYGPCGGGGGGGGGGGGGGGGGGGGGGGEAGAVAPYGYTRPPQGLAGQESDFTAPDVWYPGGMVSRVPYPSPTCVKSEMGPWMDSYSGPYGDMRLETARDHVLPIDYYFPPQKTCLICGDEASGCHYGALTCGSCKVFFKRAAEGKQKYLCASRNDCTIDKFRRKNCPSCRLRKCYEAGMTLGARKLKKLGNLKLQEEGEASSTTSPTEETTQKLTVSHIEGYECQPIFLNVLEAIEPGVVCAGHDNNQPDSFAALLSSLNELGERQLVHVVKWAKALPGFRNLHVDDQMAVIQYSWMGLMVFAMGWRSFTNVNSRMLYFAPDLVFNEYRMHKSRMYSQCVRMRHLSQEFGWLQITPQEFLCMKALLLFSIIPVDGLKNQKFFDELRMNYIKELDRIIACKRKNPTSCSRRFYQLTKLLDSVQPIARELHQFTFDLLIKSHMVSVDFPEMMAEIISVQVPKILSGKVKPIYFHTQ

Estrogen receptor (Homo sapiens), sequence (P03372 whole entry, looked up): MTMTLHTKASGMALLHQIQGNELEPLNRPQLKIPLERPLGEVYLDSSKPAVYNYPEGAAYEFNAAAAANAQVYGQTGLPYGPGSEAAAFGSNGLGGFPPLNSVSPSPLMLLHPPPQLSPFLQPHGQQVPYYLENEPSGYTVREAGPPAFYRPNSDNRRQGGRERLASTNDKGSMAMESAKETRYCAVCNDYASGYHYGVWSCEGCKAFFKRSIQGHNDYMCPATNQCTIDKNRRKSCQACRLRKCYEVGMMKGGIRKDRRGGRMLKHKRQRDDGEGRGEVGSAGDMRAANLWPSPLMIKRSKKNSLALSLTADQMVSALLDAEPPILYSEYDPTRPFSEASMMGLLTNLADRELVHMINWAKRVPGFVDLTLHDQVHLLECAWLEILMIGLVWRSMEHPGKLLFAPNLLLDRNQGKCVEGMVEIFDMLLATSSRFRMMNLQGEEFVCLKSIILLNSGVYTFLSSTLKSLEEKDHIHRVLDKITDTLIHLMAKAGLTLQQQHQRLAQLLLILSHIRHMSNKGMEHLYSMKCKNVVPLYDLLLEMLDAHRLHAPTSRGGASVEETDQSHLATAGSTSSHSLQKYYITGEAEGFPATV

For `CC[N+](CC)(CCNC(=O)C(=O)NCC[N+](CC)(CC)Cc1ccccc1Cl)Cc1ccccc1Cl`, the Potency result in [1], in experiment [2], in experiment [3], in experiment [4], in experiment [5] and in experiment [6] was “inactive” throughout. For the same compound, the Potency entry in experiment [7], in [8], in experiment [9], in [10], in experiment [11] and in experiment [12] was “inactive” each time. The Potency entry in [13], in [14], in experiment [15], in [16], in [17] and in [18] was “inactive” each time.
Turning to `CCOC(=O)OC(C)OC(=O)[C@@H]1N2C(=O)[C@@H](NC(=O)[C@H](N)c3ccccc3)[C@H]2SC1(C)C` (some centres undefined), the Potency result in experiment [1], in [2], in [3], in experiment [4], in experiment [5] and in [6] was “inactive” throughout. The Potency result in [7], in experiment [8], in experiment [9], in experiment [10], in experiment [19] and in experiment [13] was “inactive” in each case. The Potency entry in experiment [14], in experiment [15], in experiment [16], in experiment [17] and in experiment [18] was “inactive” throughout.
Take `OCCOCC#CCOCCO`: the Potency result in [1], in [2], in experiment [3], in experiment [4], in [5] and in [6] was “inactive” throughout. Moreover, the Potency entry in experiment [7], in [8], in experiment [9], in experiment [10], in [11] and in experiment [12] was “inactive” in each case. In addition, the Potency entry in experiment [14], in experiment [15], in experiment [16], in [17] and in experiment [18] was “inactive” each time.
For `CCCCCC[C@@H](O)C/C=C\CCCCCCCC(=O)OCC(O)CO` (some centres undefined), the Potency entry in experiment [1], in experiment [2], in experiment [3], in experiment [4], in [5] and in [6] was “inactive” throughout. Moreover, the Potency result in experiment [7], in experiment [9], in experiment [10], in [11], in [20] and in [12] was “inactive” each time. Moreover, the Potency result in [14], in experiment [15], in experiment [16], in [17] and in experiment [18] was “inactive” each time.
With `C[C@]12CC[C@@H]3c4ccc(O)cc4CC[C@H]3[C@@H]1CC[C@@H]2OC(=O)CCC1CCCC1`, the Potency was 54.9 µM (active) in experiment [1]; 49 µM (active) and 23.9 µM (active) in experiment [3]; 49 µM (active) and inactive in experiment [5]; 43.6 µM (active) and inactive in experiment [6]; 49 µM (active) and inactive in [7]; 49 µM (active) in experiment [10]. Also, in experiment [16], the Potency is 54.5 µM (active). Further, the Potency result in experiment [2], in experiment [4], in experiment [9], in experiment [11], in experiment [19] and in experiment [12] was “inactive” in each case. Besides, the Potency result in experiment [13], in [14], in experiment [15], in [17] and in [18] was “inactive” in each case.
`CC(=O)Nc1cc(S(=O)(=O)O)cc2cc(S(=O)(=O)O)c(N=Nc3ccccc3)c(O)c12`: the Potency entry in experiment [1], in experiment [2], in experiment [3], in [4], in experiment [5] and in experiment [6] was “inactive” in each case. Also, the Potency entry in experiment [7], in experiment [8], in experiment [9], in experiment [10], in experiment [14] and in [18] was “inactive” throughout. Besides, the figures for the Potency in experiment [19], in experiment [16] and in [17] were 27.3 µM (active), 27.3 µM (active) and 24.3 µM (active), respectively.
Turning to `NCCNCCO`, the Potency entry in [1], in experiment [2], in [3], in experiment [4], in experiment [5] and in experiment [6] was “inactive” throughout. Besides, the Potency result in experiment [7], in experiment [8], in experiment [9], in experiment [11], in experiment [19] and in experiment [12] was “inactive” in each case. Besides, the Potency entry in [14], in experiment [15], in experiment [16], in experiment [17] and in experiment [18] was “inactive” each time.
